Source: PubChem BioAssay
Sampled rows, rich in hits. Any-hit rate of the full collection: about 17%.
HepG2 tox – qHTS for Inhibitors of TGF-b: Cytotox Counterscreen | 0.76% of 410,000 active | HepG2 CAGA-GFP viability, ATP luminescence, 18 h | AID 588856, 2011 | Potency, µM (titrated, usually from 46.1 µM), inactives show at the highest dose activity change, negative = cytotoxicity, actives largely listed as cytotoxic
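CellTiter-Glo luminescence gave cytotoxicity after 18 hours at 37 degrees C. The cells were HepG2 CAGA-GFP in 1% FBS DMEM, stimulated with 500 pg/mL TGF-beta after compound addition. %Activity was normalised to no-cell wells (complete cell-killing) and DMSO (no toxicity), and curves were fitted and classified.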
TDP1 cell noCPT – qHTS for Inhibitors of human tyrosyl-DNA phosphodiesterase 1 (TDP1): qHTS in cells in absence of CPT; DT40 Tdp1-/- hTDP1 cells, no CPT, ATP luminescence, 48 h; Potency, µM (doses to about 46.2 µM), for the others: at the top dose activity change, negative = growth inhibition, most hits filed as inhibitors; 15% of 420,000 active; also: % is scaled to controls: 0 for no effect and ±100 for the full control effect; nearly all actives have a fitted effect of over 55% in size
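Compound effects on proliferation are scored in DT40 Tdp1-/-;hTDP1 cells in the absence of CPT. ATP levels (CellTiter-Glo luminescence) are recorded after a ≥48 hr, 37 °C incubation.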
HT1080NT lethal – qHTS for induction of synthetic lethality in tumor cells producing 2HG: qHTS for the HT-1080-NT fibrosarcoma cell line | Potency, µM (highest dose often 46.1 µM), inactives show at the highest dose activity, negative = less viability, hits mostly cytotoxic | HT-1080-NT fibrosarcoma viability, CellTiter-Glo ATP luminescence, 48 h | 1.6% of 360,000 active | AID 686970, 2013;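 also: NT is the 2HG producing partner of a matched IDH1 knockdown line; 0% = DMSO-treated cells and -100% = media-only wells without cells; nearly all actives have a fitted effect of over 55% in size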
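Fibrosarcoma NT cells, 750 per well in 5% FBS RPMI, were exposed to compound for 48 hours. Viability: CellTiter-Glo luminescence.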
TGFb inhibitor – qHTS for Inhibitors of TGF-b; 1.2% of 410,000 active; Potency, µM (series often up to 46.1 µM), for inactives: at the highest dose activity, negative = inhibition, usual class: inhibitors; HepG2 CAGA-GFP TGF-b/SMAD3 reporter, GFP fluorescence, 18 h; TGF-beta stimulated, 500 pg/mL final; also: % is scaled to controls: 0 for no effect and ±100 for the full control effect; nearly all actives have a fitted effect of over 65% in size
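Inhibition of TGF-beta-driven CAGA-GFP reporter expression in HEPG2 cells is measured by cellular GFP fluorescence after 18 h stimulation with 500 pg/mL recombinant TGF-beta in 1% FBS medium at 37 degrees C.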
TDP1 cell CPT – qHTS for Inhibitors of human tyrosyl-DNA phosphodiesterase 1 (TDP1): qHTS in cells in presence of CPT | chicken DT40 Tdp1-/-;hTDP1 cells + 20 nM CPT, ATP luminescence, 48 h | Potency, µM (doses to about 46.2 µM), for the others: at the highest dose activity change, negative = growth inhibition, usual class: inhibitors | 12% of 420,000 active; also: % is scaled to controls: 0 for no effect and ±100 for the full control effect; nearly all actives have a fitted effect of over 55% in size
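Cell growth measured by CellTiter-Glo luminescence after a minimum 48 h, 37 C compound exposure with 20 nM CPT in Tdp1-knockout DT40 cells stably expressing hTDP1, seeded 400/well; qHTS titration format.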
HT1080 IDH1KD tx – qHTS for induction of synthetic lethality in tumor cells producing 2HG: qHTS for the HT-1080-IDH1KD cell line; 2% of 360,000 active; Potency, µM (series often up to 46.1 µM), without a hit: top-dose activity, negative = toxicity, usual class: cytotoxic; HT-1080 IDH1 knockdown viability, ATP luminescence, 48 h; AID 686971, 2013;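 also: 0% = DMSO wells and -100% = cell-free medium wells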
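In this qHTS, HT-1080 cells depleted of IDH1 are exposed for 48 h at 37 °C to compound titrations. Toxicity is scored from CellTiter-Glo luminescence, with DMSO as full viability and medium alone as none.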
An asterisk follows results filed as active; u = inconclusive; x = no result shown. Calls follow the shape of the dose curve; as a rule, active = well fitted curve in the direction sought with a large enough effect; inconclusive = small, poorly fitted or top-dose-only effect, or another doubt; inactive = no such curve, though single readings can be large; an effect the other way counts as inactive or inconclusive. Potency is read from the fitted curve at half-maximal effect.

SMILES	HepG2 tox	TDP1 cell noCPT	HT1080NT lethal	TGFb inhibitor	TDP1 cell CPT	HT1080 IDH1KD tx
Cc1ccc(-c2ccc([C@H]3[C@H]4C=CC[C@@H](C)[C@@H]4C(=O)N3Cc3ccccc3)c(F)c2)cc1	-6%	u	-6%	-19%	u	-14%
CCCCN(C)C(=O)c1ccc(Nc2nc(C(N)Cc3ccc(C(F)(F)F)cc3)cs2)nc1 (stereo not drawn)	11µM*	12µM*	u	u	8.2µM*	16µM*
CCC(=O)N1CCc2cc(S(=O)(=O)CCC(=O)Nc3ccc(OC(F)(F)F)cc3)ccc21	-18%	23µM*	x	11µM*	23µM*	x
COc1cc2c(cc1NC(=S)NC(=O)/C=C/c1ccco1)oc1ccccc12	-25%	u	u	-4%	16µM*	u
O=C1[C@H](Cc2ccccc2)NC/C=C\C[C@H](c2ccc(Cl)cc2)N1Cc1ccc(Cl)cc1	-61%	u	x	u	u	x
CCOc1ccccc1NC(=O)C1CCC(CNS(=O)(=O)c2ccc3c(c2)CCCC(=O)N3)CC1 (stereo not drawn)	-25%	23µM*	x	u	u	x
Oc1ccc(NCc2ccccc2OCc2ccc(Cl)cc2)cc1	13µM*	21µM*	x	5.6µM*	29µM*	x
Cc1ccc(C)c(S(=O)(=O)n2nc(C)c(S(=O)(=O)N3CCCCCC3)c2C)c1	5%	6%	x	0%	-2%	x
Cc1csc2ncnc(NCCc3ccccn3)c12	1%	3.7µM*	-20%	-6%	6.5µM*	-20%
Cc1cc(N2CCN(C)CC2)nc2ccc(NC(=S)N3CCN(c4ccccn4)CC3)cc12	-27%	u	16µM*	-25%	-27%	u
CCOC(=O)[C@]12CCC=C1N(Cc1ccc(Cl)cc1Cl)C(=O)[C@H](CC(=O)NCCCOC)C2	x	16µM*	-2%	x	u	1%
COCCN(CCOC)Cc1cc(=O)oc2cc3c(cc12)CCC3	-5%	-21%	-1%	-23%	-21%	-1%
COc1ccc(S(=O)(=O)Nc2cc(C(C)C)c(O)cc2C)cc1	-35%	u	-20%	-22%	u	-11%
Cc1[nH]n(-c2ccccc2)c(=O)c1C(c1cc(Cl)ccc1O)c1c(C)[nH]n(-c2ccccc2)c1=O	-62%	u	x	7.9µM*	-19%	x
COc1ccc(NC(=O)N(C)[C@H]2C[C@H]3c4[nH]c5ccccc5c4CCN3C(=O)[C@H]2[C@H](C)O)cc1	-19%	u	-4%	-11%	-25%	-4%
CCOC(=O)c1c(C)oc2nc(C)nc(NCc3ccc(Cl)cc3)c12	-4%	u	x	-3%	u	x
O=C(COC(=O)[C@@H]1CC(O)CN1S(=O)(=O)c1ccc(Cl)cc1)NC(=O)NCc1ccccc1 (stereo partly drawn)	3%	5%	5%	6%	-2%	-1%
CCC1S/C(=N/N=C/c2cccs2)NC1=O (stereo not drawn)	-25%	u	3%	6%	-1%	11%
CCC1(C2CCN(Cc3ccc(C)s3)CC2)NC(=O)N(CC2COc3ccccc3O2)C1=O (stereo not drawn)	x	21µM*	x	x	u	x
COC(=O)C(CC(C)C)N(Cc1cc(OC)cc(OC)c1)S(=O)(=O)c1ccccc1Br (stereo not drawn)	-7%	u	0%	u	u	-2%
